Source: PubChem (National Center for Advancing Translational Sciences (NCATS))
Hits are enriched below; roughly 3% of the tested compounds scored in any of these assays.
TSG101-PTAP inh = blocks PTAP/TSG101 interaction to inhibit HIV-1 budding | Q99816 | Potency, µM (doses to about 115 µM), usual class: inhibitors | AID 493005 | 340,000 tested, under 10 active | Fluorescence polarization, FITC-PTAP peptide / Tsg101 binding; active = well fitted inhibition curve with a large enough effect in the main read-out, with a control signal flat, not every such curve was filed as active; inconclusive = small, poorly fitted or top-dose-only effect, or effect the other way, or a change in a side signal; inactive = no such curve, though single readings can be large or run the other way
Target sequence (Q99816 whole entry, looked up): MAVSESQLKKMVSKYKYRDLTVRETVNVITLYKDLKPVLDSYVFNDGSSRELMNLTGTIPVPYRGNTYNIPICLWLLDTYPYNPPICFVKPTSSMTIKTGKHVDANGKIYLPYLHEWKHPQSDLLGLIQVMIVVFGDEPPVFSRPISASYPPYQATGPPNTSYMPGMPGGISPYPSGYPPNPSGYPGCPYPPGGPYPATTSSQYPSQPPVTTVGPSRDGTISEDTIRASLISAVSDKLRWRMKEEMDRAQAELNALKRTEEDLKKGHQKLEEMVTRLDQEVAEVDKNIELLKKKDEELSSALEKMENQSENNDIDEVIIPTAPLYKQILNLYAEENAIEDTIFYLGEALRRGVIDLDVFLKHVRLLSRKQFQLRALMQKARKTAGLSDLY
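Steps: Tsg101 binding domain dispensed (10 uM final), compounds pinned in DMSO, FITC-labeled PTAP-motif peptide added (50 nM final); after 20 min binding at room temperature, polarization measured.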
USP1 inh = inhibitors of human USP1/UAF1 deubiquitinase | O94782 | recombinant USP1/UAF1, Ub-Rhodamine cleavage fluorescence | Potency, µM (top dose mostly 57.1 µM), most hits filed as inhibitors | hit rate 0.23% among 390,000 | AID 743255; also: nearly all actives have a fitted effect of over 60% in size
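USP1/UAF1 complex (1 nM) preincubated 15 min at room temperature with compound, then Ub-Rho substrate (150 nM final) added. Kinetic fluorescence at 480/540 nm over 6 reads at 60 s intervals; 50 mM HEPES pH 7.8, 0.5 mM EDTA, 0.1 mg/ml BSA, 1 mM TCEP, 0.01% Tween-20.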
GCN5L2 inh = blocks human GCN5L2 histone acetyltransferase | GCN5L2 HAT assay, ThioGlo1 CoA-SH fluorescence | hit rate 0.21% among 390,000 | AID 504327 | Q92830 | Potency, µM (series often up to 58.9 µM), actives largely listed as inhibitors
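Titration-based screen in which CoA formation is detected via maleimide probe ThioGlo1 (50uM) turning fluorescent on thiol reaction; substrates H3(1-25) 75uM and acetyl-CoA 70uM, GCN5L2 20nM, 20 min incubation at room temperature.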
PLK1 PBD block = blocks phosphopeptide binding to human PLK1 polo-box domain | P53350 | Plk1 PBD binding of FITC phosphopeptide, fluorescence polarization | Potency, µM, actives largely listed as inhibitors | hit rate 2.8% among 360,000 | AID 720504; also: series mostly up to about 57 µM; nearly all actives have a fitted effect of over 65% in size
VDR inhibitor = inhibitors of human vitamin D receptor; P11473; VDR-SRC2-3 peptide fluorescence polarization, 2 h; Potency, µM, most hits filed as inhibitors; hit rate 0.93% among 400,000
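VDR–SRC2-3 interaction, FP format. Cmpds 23 nl via pintool, brief spin, 2 h ambient incubation.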
Numbers stand for hits; - = inactive; ? = inconclusive; . = not tested or not shown. Unless noted, calls follow the shape of the dose curve; as a rule, active = well fitted curve in the direction sought with a large enough effect; inconclusive = small, poorly fitted or top-dose-only effect, or another doubt; inactive = no such curve, though single readings can be large; an effect the other way counts as inactive or inconclusive.

SMILES	TSG101-PTAP inh	USP1 inh	GCN5L2 inh	PLK1 PBD block	VDR inhibitor
O=C(Nc1cc(-c2nc3ncccc3o2)ccc1Cl)c1ccc2c(c1)OCO2	-	-	-	-	-
CN1CCN(CCCOc2ccc(-c3ccccc3)cc2)CC1	-	-	-	21µM	-
CN(C)c1nc(=NCc2cccs2)ss1	-	-	.	5.3µM	?
Cc1ccc(CNC(=O)c2cc3c(=O)n4cccc(C)c4nc3s2)cc1	.	-	-	.	-
O=[N+]([O-])c1cc([N+](=O)[O-])c(Oc2cc(F)cc(F)c2)cc1NN1CCCCC1	-	-	-	27µM	-
O=C(Nc1ccccc1Cl)C1CCN(S(=O)(=O)c2cccc3nonc23)CC1	-	-	-	-	-
CC(=O)NC1=NN(C(C)=O)C(c2ccccc2)S1 (stereo unspecified)	-	-	-	4.7µM	?
Cc1ccc(N2C(=O)SC(Cc3ccccc3)C2=O)cc1 (stereo unspecified)	-	-	-	7.5µM	?
Cc1cccc(-c2noc(-c3ccc(N4CCN(C)CC4)c([N+](=O)[O-])c3)n2)c1	.	?	-	.	-
O=C(NCc1cc(C(F)(F)F)ccc1Cl)c1cccc2c1C(=O)c1ccc(N3CCCCC3)cc1S2(=O)=O	?	20µM	-	?	-
O=C1c2ccccc2-c2cccc(NS(=O)(=O)c3ccc(C(F)(F)F)cc3)c21	-	28.2µM	-	-	-
O=C(Cn1c(=O)c2ccccc2n2nncc12)Nc1cccc(F)c1	.	-	-	.	-
COc1ccccc1NS(=O)(=O)c1cc(NC(=O)c2sccc2C)ccc1N1CCOCC1	-	-	-	-	-
CC(=NCCc1ccccc1)C1=C(O)CSC1=O	-	-	-	12µM	?
CC(C1SC(=S)NC1=O)C1SC(=S)NC1=O (stereo unspecified)	.	-	.	2.12µM	.
O=C(NCc1ccccc1)N1CCN(c2ccc(F)cc2)CC1	-	-	-	3µM	-
Cc1oc(-c2cccc(Cl)c2)nc1Cn1c(SCc2ccc(F)cc2)nc2cccnc21	.	?	-	.	-
O=C(O)c1cnn(-c2nc(-c3cccc(F)c3)cs2)c1C(F)(F)F	-	-	-	-	-
CC(=O)Nc1ccc(S(=O)(=O)NN=Cc2ccc(Cl)c(Cl)c2)cc1	-	-	.	-	-
CCCN(CCC)C(=O)Cn1c(=O)n(-c2cccc(C)c2)c(=O)c2c1c1cc(OC)ccc1n2C	.	-	-	.	-
Oc1c(C(Nc2cccc(C(F)(F)F)c2)c2cccnc2)ccc2cccnc12 (stereo unspecified)	-	-	-	-	?
Cc1ccccc1NC(=O)CN1C(=O)CSc2ccc(S(=O)(=O)N3CCCC3)cc21	-	-	-	-	-
Nc1sc(-c2ccccc2)cc1C(=O)NCCc1c[nH]c2ccccc12	.	.	.	-	.
C[C@H]1Cn2cnc(C(=O)Nc3ccccc3)c2C(=O)N1	.	-	.	-	.
Cc1occc1C(=O)NNC(=O)Nc1ccc(Cl)c(Cl)c1	-	-	-	6.7µM	?
SMILES	TSG101-PTAP inh	USP1 inh	GCN5L2 inh	PLK1 PBD block	VDR inhibitor
O=C1ON=C(c2ccccc2)/C1=C/c1ccc(O)c(O)c1	-	-	-	?	45µM
O=C(Nc1ccc2nc(C(F)(F)F)[nH]c2c1)[C@@H]1O[C@H](CO)[C@@H](O)[C@H]1O	.	.	.	-	.
O=[N+]([O-])c1ccc(C=Nc2ccc(Cl)c([N+](=O)[O-])c2)s1	.	.	-	.	.
Cc1ccc(NC2=C(NCCO)C(=O)c3ccccc3C2=O)cc1	-	14.1µM	-	-	?
O=C1C(Cl)=C(NCCCN2CCOCC2)C(=O)c2ccccc21	-	?	.	-	-
CCOC(=O)C1CCCN(C(=O)CSc2ccc(Br)cc2)C1 (stereo unspecified)	-	-	-	24µM	?
CCc1nc(N2CCCC(C)C2)c2oc3ccccc3c2n1 (stereo unspecified)	-	-	-	15µM	?
Cc1ccc(NC(=O)CN2C(=O)C3(SCC(=O)N3c3cccc(Cl)c3)c3ccccc32)cc1C (stereo unspecified)	.	-	-	.	-
O=[N+]([O-])c1cc([N+](=O)[O-])c(Oc2ccc(F)cc2)cc1NN1CCCCC1	-	?	-	-	-
